This note sets out measurements from PubChem BioAssay AID485294 (National Center for Advancing Translational Sciences (NCATS), 2010).

Molecules are shown by their SMILES. The whole screen tested about 370,000 compounds, of which about 150 (0.041%) were called active. Not shown: some 14% with an inconclusive outcome. This is one part of a sample in which actives are shown more often than they occur. A number with no mark means an inactive call. Calls come from the whole dose curve; as a rule, active = well fitted inhibition curve with a large enough effect; inconclusive = small, poorly fitted or top-dose-only effect; inactive = flat fitted curve, though single readings scatter.
Potency is the fitted concentration of half-maximal effect.

For the assay, the target named is Beta-lactamase (Escherichia coli (strain K12)) (UniProt P00811). Description: qHTS Inhibitors of AmpC Beta-Lactamase (assay with detergent).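 For activity change, negative = inhibition: 0% = no-compound wells and -100% = no-enzyme wells.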 Note: nearly all actives have a fitted effect of over 25% in size. To be noted: AmpC hydrolysis of nitrocefin, absorbance 480 nm, 0.01% Triton; series mostly up to 114 µM; activity change, negative = inhibition: at the top concentration. Here is the method: NIH Molecular Libraries Probe Production Network [MLPCN] NIH Chemical Genomics Center [NCGC] Assay Provider: Professor Brian Shoichet, UCSF Assay Overview: This aggregation profiling approach exploits the sensitivity of aggregate formation to detergent. Inhibition of b-lactamase is measured in the presence and absence of 0.01% Triton X-100. This particular assay had the prescence of 0.01% Triton X-100. See Pubchem assay "Promiscuous and Specific Inhibitors of AmpC Beta-Lactamase (assay without detergent)" for related screen. Compounds that inhibit only in the absence of detergent are considered likely promiscuous aggregators. A screen of 1,030 compounds was performed in Brian Shoichet's lab in 96-well format. AmpC activity was measured by following the absorbance at 480 nm. Nitrocefin is a chromogenic substrate: while nitrocefin is yellow (lmax 390 nm), the product of its hydrolysis is red (lmax 486 nm, 17,000 M-1). AmpC beta lactamase was provided by Shoichet Lab, UCSF.
Sequence of Beta-lactamase (Escherichia coli (strain K12)) (P00811 whole entry, looked up): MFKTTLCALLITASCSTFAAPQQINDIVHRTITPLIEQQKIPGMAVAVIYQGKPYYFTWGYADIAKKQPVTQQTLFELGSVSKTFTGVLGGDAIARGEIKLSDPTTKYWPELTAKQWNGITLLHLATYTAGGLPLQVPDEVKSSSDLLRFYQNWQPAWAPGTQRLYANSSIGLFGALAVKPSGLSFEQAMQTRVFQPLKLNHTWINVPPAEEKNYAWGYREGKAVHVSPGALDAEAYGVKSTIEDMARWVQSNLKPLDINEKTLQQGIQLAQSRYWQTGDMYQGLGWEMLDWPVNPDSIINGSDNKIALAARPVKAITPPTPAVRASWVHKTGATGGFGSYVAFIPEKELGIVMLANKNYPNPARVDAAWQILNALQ
Buffer: 20 mM phosphate buffer, pH 7.0 Triton X-100: No Detergent screen: 0.0001%, Detergent screen: 0.01%. Reagents/Controls: Buffer in columns 3 and 4 as negative control (no enzyme). 5.3 nM AmpC in columns 1, 2, 5-48. Titration of UCSF compound 9 control (from 10 mM, then 1:2) pin-transferred to column 2. Column 1 is neutral (100% activity). Assay Steps: Six uL of reagents were dispensed to 1536-well Greiner black clear bottom plates. Compounds and controls (23 nL) were transferred via Kalypsys PinTool. The plates were incubated for 15 min at room temperature, and then 2 uL of 800 uM solution of nitrocefin was added to start the reaction. The plates were immediately transferred to and read every 20 seconds for 4 min on ViewLux (Perkin-Elmer) High-throughput CCD imager using 480 nm absorbance protocol. During dispense, reagent bottles were kept submerged into 4 deg C water bath. Keywords: NIH Roadmap, MLSCN, MLI, MLSMR, qHTS, NCGC, AmpC Beta-Lactamase, Aggregation
On the technique in general: qHTS replaces the single test concentration by a dilution series.
With `CCOC(=O)c1ccc(NC(=O)CSc2nc3c([nH]c4ccccc43)c(=O)n2C)cc1`, the “activity change, negative = inhibition” value is 2.22%.

With `Cc1ccc(N(C(=O)CNC(=O)c2ccco2)C(C(=O)NC2CCCC2)c2ccncc2)cc1` (configuration not stated), the Potency was 14.1 µM (active). Consider `CN1C(=O)/C(=N/OC(=O)c2ccccc2Br)c2ccccc21`, for which the Potency was 35.5 µM (active).

As to `Cc1ccc(S(=O)(=O)c2c(Nc3cccc(Cl)c3)sc(C(=O)c3ccc4c(c3)OCO4)c2N)cc1`, the “activity change, negative = inhibition” value is 28.1%. Still for that read-out and setting: with `COc1cc(NC(=O)c2noc3c2CSc2ccccc2-3)cc(OC)c1OC` the figure was 22.2%; with `COCCCNC(=O)c1c(NC(=O)c2cc(=O)c3cc(C)c(C)cc3o2)sc2c1CCCC2`, 3.2%; with `CSc1ccc(CCNC(=O)c2cc(C)nc3c2c(C)nn3-c2cccc(F)c2)cc1`, 0.607%. The same measure, in the same setting: the result for `COc1ccc(-c2cc(C(F)(F)F)n3nc(-c4ccccc4)cc3n2)cc1OC` reads 0.338%. Consider `COc1cc2nc(SCc3ccc(F)cc3)n3nc(CCn4c(C)nc5ccccc54)nc3c2cc1OC`, for which the “activity change, negative = inhibition” value was 3.25%. Still for that read-out and setting: the result for `CCCCN1CC(c2nc3ccccc3n2CCCCOc2ccc(C)cc2C)CC1=O` (configuration not stated) reads 20.3%; that for `CCOC(=O)c1c(CNCc2ccccc2F)c2sc(C)cc2n1C`, -3.41%; that for `CC(=O)N1CCCc2cc(S(=O)(=O)Nc3ccc(Cl)cc3F)ccc21`, -0.767%. Still for that read-out and setting: the result for `CCOC(=O)c1ccc(NC(=O)C2CCN(S(=O)(=O)c3ccc4c(c3)CCCC(=O)N4)CC2)cc1` reads -0.957%; that for `COC(=O)c1c(NC(=O)c2cc(=O)c3c(C)cc(C)cc3o2)sc2c1CCCC2`, 10.8%. Still for that read-out and setting: the result for `Cc1ccc2c(=O)c(C(=O)c3ccc(Cl)cc3)cn(CC(=O)NC3CCCCC3)c2n1` reads 18.9%; that for `O=C(CCS(=O)(=O)c1ccccc1)N(Cc1cccnc1)c1nc2c(F)cccc2s1`, 1.34%.

For `Cc1csc2nc(COC(=O)c3ccccc3NC(=O)c3ccccc3Cl)cc(=O)n12`, the “activity change, negative = inhibition” value is -0.932%. Regarding `Cc1ccccc1OCc1ccc(-c2nc(C#N)c(N3CCCCC3)o2)o1`, the “activity change, negative = inhibition” value was 0.568%. Same read-out and setting: with `COc1ccc2c(c1)c(N1CCCC1=O)c(C(=O)Nc1ccccc1C(F)(F)F)n2C` the figure was 14.7%; with `CCOc1ccc(-c2n[nH]c3c2C(c2ccccc2OC)N(c2ccc(Br)cc2)C3=O)cc1` (configuration not stated), -2.45%. For the compound `Cc1ccc(Cl)cc1N1CCN(C(=O)c2cccn3c(=O)c4cc(Cl)ccc4nc23)CC1`, the “activity change, negative = inhibition” value is 7.06%. On the same count and under the same terms, the result for `CC(C)Sc1nnc([C@H](Cc2ccccc2)NC(=O)OC(C)(C)C)o1` reads 1.69%; that for `COc1ccc(-c2nc3ccccc3s2)cc1NC(=O)COc1ccccc1C`, 1.82%. Same read-out and setting: with `Cc1nnc(N2CCCC(C(=O)NCCN(C)C)C2)c2nn(-c3ccccc3)c(C)c12` (configuration not stated) the figure was 1.73%. With `O=C(COc1ccccc1)OCc1cc(=O)n2nc(-c3cccs3)sc2n1`, the “activity change, negative = inhibition” value was -3.28%. As to `CCC(=O)N1CCc2cc(Br)cc(S(=O)(=O)Nc3ccc(C)cc3C)c21`, the “activity change, negative = inhibition” value is 4.3%. Same read-out and setting: the result for `O=C(/C=C/c1ccccc1)Nc1cc(-c2nc3cc(Cl)ccc3o2)ccc1Cl` reads -2.1%.

Take `COc1ccc(-c2nc3sc(CCNC(=O)C(C)(C)C)c(C)n3n2)cc1`: the “activity change, negative = inhibition” value is -0.935%.

Consider `Cc1ccc(NC(=O)Cc2ccc(NC(=O)N3CCCCc4ccccc43)cc2)cc1`, for which the “activity change, negative = inhibition” value was 3.85%. On the same count and under the same terms, the result for `Cc1ccc(-c2cn3c(n2)sc2cc(C(=O)NCc4cccs4)ccc23)c(C)c1` reads 13.4%; that for `COc1ccc2c(c1)c(=O)c(S(=O)(=O)c1ccc(F)cc1)cn2CC(=O)Nc1ccc(C)cc1C`, -3.33%. Still for that read-out and setting: with `CCc1cccc(C)c1Nc1c(-c2ccc(N(C)C)cc2)nc2ncccn12` the figure was 7.08%; with `CC(C)(C)c1ccc(C(=O)NCC(c2ccc(Cl)cc2)N2CCOCC2)cc1` (configuration not stated), 2.83%. On the same count and under the same terms, with `COc1ccccc1C(=O)Nc1c(C(=O)Nc2ccc(C)cc2)oc2ccccc12` the figure was -6.46%; with `Cc1ccccc1C(=O)O`, -5.95%; with `COCCn1c(CCC(=O)Nc2cc(C)ccc2C)nc2cccnc21`, 17.5%.

With `COc1ccccc1CNC(=O)CCn1c(=O)c2ccccc2n(CC(=O)Nc2cccc(Cl)c2)c1=O`, the “activity change, negative = inhibition” value was 21.1%. The same measure, in the same setting: the result for `COc1ccc(C2CC(=O)N(Cc3ccccc3C)c3c2c(C)nn3-c2nc(C)cc(C)n2)c(OC)c1` (configuration not stated) reads 14.8%; that for `Cc1cccc(-n2ncc(C(=O)N3CCN(c4ccc(Cl)cc4)CC3)c2C2CCN(C(=O)OC(C)(C)C)CC2)c1`, 22.4%. In the case of `CC1=C(c2ccc(C)cc2)S(=O)(=O)NC1=NCCCN1CCN(c2cc(C)ccc2C)CC1`, the “activity change, negative = inhibition” value was 19.9%. Same read-out and setting: with `Cc1c(-c2nc(-c3ccc4c(c3)OCO4)no2)nnn1-c1ccc(Br)cc1F` the figure was 3.22%; with `O=C(Nc1c(C(=O)N2CCN(c3ccc(F)cc3)CC2)oc2ccccc12)c1ccco1`, 6.2%. On to `COc1ccc(NC(=O)CCN2CCN(CCO)CC2)cc1`, for which the “activity change, negative = inhibition” value was 1.07%. The same measure, in the same setting: with `CCn1c(CN2CCC(C)CC2)nc2cc(NC(=O)c3ccccc3[N+](=O)[O-])ccc21` the figure was 22.8%; with `CCOC(=O)c1c(C)[nH]c(CCC(=O)NCCCN2CCN(c3cc(C)ccc3C)CC2)c1C`, -1.88%. As for `COc1ccc(-c2cccc(NS(=O)(=O)c3cc(C)c(OC)c(C)c3C)c2)nn1`, the “activity change, negative = inhibition” value was 11.2%. Still for that read-out and setting: with `Clc1ccc(CSc2nncn3c2cc2occc23)cc1` the figure was -10.9%.
